Assay results from the antibiotic and cytotoxicity screens of Wong et al. (2023).
The campaign covered roughly 39,000 compounds. About 1,500 (3.8%) were called active. This excerpt belongs to a sample that is enriched for actives.

tested on: HSkMC (human skeletal muscle cells); experiment: cytotoxicity call (relative viability < 0.9); conditions: 10 µM

| Structure (SMILES) | cytotoxicity call |
| --- | --- |
| COc1ccc(cc1)S(=O)(=O)N1C[C@]2(C1)CN([C@@H](CO)c1c2c2ccc(cc2n1C)OC)C(=O)CN(C)C | inactive |
| Cc1ccc(S(=O)(=O)N(C)C[C@H]2Oc3ccc(NC(=O)Nc4ccc(C(F)(F)F)cc4)cc3CC(=O)N([C@@H](C)CO)C[C@H]2C)cc1 | active |
| C[C@@H]1CCCCO[C@@H](CN(C)Cc2ccc(Cl)c(Cl)c2)[C@@H](C)CN([C@@H](C)CO)C(=O)c2cc(NC(=O)CCC(F)(F)F)ccc2O1 | inactive |
| C[C@@H]1CN([C@H](C)CO)C(=O)Cc2cc(NC(=O)Nc3ccccc3)ccc2O[C@@H]1CN(C)Cc1ccc(C(F)(F)F)cc1 | active |
| CC(C)NC(=O)Nc1ccc2c(c1)CC(=O)N([C@@H](C)CO)C[C@@H](C)[C@@H](CN(C)C(=O)NC1CCCCC1)O2 | inactive |
| CO[C@H]1CN(C)C(=O)c2cc(NC(=O)NC3CCCCC3)ccc2OC[C@H](C)N(CCc2ccccc2)C[C@@H]1C | inactive |
| C[C@@H]1CN([C@@H](C)CO)C(=O)c2cc(NC(=O)Nc3ccc(F)cc3)ccc2O[C@@H]1CN(C)Cc1ccc(-c2ccccc2)cc1 | active |
| COc1ccc(NC(=O)Nc2ccc3c(c2)CC(=O)N([C@@H](C)CO)C[C@H](C)[C@H](CN(C)C(=O)Nc2cccc4ccccc24)O3)cc1 | inactive |
| C[C@@H]1CCCCO[C@@H](CN(C)C(=O)Nc2cccc3ccccc23)[C@H](C)CN([C@H](C)CO)C(=O)c2cc(NC(=O)CCC(F)(F)F)ccc2O1 | inactive |
| COC(=O)C[C@H]1CC[C@@H]2[C@H](COC[C@H](O)CN2S(=O)(=O)c2cn(C)cn2)O1 | inactive |
| CC(C)NC(=O)Nc1ccc2c(c1)C(=O)N([C@H](C)CO)C[C@@H](C)[C@@H](CN(C)Cc1ccc(Oc3ccccc3)cc1)O2 | inactive |
| Cc1cc(C(=O)Nc2cccc3c2O[C@@H](CN(C)S(C)(=O)=O)[C@@H](C)CN([C@@H](C)CO)C3=O)n(C)n1 | inactive |
| COc1ccc(NC(=O)Nc2ccc3c(c2)C(=O)N([C@H](C)CO)C[C@@H](C)[C@H](CN(C)S(=O)(=O)c2ccc(Cl)cc2)OCCCC[C@@H](C)O3)cc1 | inactive |
| C[C@@H]1CN([C@@H](C)CO)C(=O)c2cc(NC(=O)NC3CCCCC3)ccc2O[C@@H](C)CCCCO[C@H]1CN(C)CC1CCCCC1 | inactive |
| O=C1N(CCS(=O)(=O)c2ccccc2)Cc2ccccc2C[C@@]12COC(c1ccc(OCCCO)cc1)=N2 | active |
| Cl.Cl.N=C(NCCCCCCNC(=N)NC(=N)Nc1ccc(Cl)cc1)NC(=N)Nc1ccc(Cl)cc1 | active |
| O=C(C[C@@H]1C[C@@H]2c3cc(NC(=O)NC4CCCC4)ccc3O[C@@H]2[C@@H](CO)O1)NCc1ccc(-c2ccccc2)cc1 | inactive |
| C[C@@H]1CN([C@H](C)CO)C(=O)c2cc(NC(=O)Nc3cccc4ccccc34)ccc2O[C@H]1CN(C)CC1CCCCC1 | inactive |
| CN(C)CCN1CC2(CCN(C(=O)c3cnccn3)CC2)OCC1=O | inactive |
| O=C(CCCCC(=O)N/N=C/[C@H](O)[C@@H](O)[C@H](O[C@@H]1O[C@H](CO)[C@H](O)[C@H](O)[C@H]1O)[C@H](O)CO)NO | inactive |
| Cc1ncc(NC(=O)c2ccc(CN3CCN(C)CC3)c(C(F)(F)F)c2)cc1Nc1nccc(-c2cccnc2)n1 | inactive |
| C[C@@H]1CN([C@H](C)CO)C(=O)c2cc(NC(=O)Cc3cn(C)c4ccccc34)ccc2O[C@@H]1CN(C)C(=O)Nc1cccc2ccccc12 | active |
| C[C@H]1CN([C@@H](C)CO)C(=O)c2cc(C#CCN(C)C)cnc2O[C@@H]1CN(C)C(=O)c1cnccn1 | inactive |
| C[C@H]1CCCCO[C@@H](CN(C)C(=O)Nc2ccc(F)cc2)[C@@H](C)CN([C@@H](C)CO)C(=O)c2cc(NS(=O)(=O)c3cccs3)ccc2O1 | inactive |
| O=C1N(Cc2ccccc2)Cc2ccccc2[C@H]2OC(c3ccc(OCCCO)cc3)=N[C@@]12Cc1ccccc1 | inactive |

| Structure (SMILES) | cytotoxicity call |
| --- | --- |
| C[C@H](CO)N1C[C@H](C)[C@@H](CN(C)Cc2ccc3c(c2)OCO3)OCCCC[C@H](C)Oc2ccc(NC(=O)Nc3cccc4ccccc34)cc2C1=O | active |
| CCN1C(C)(C)CC(Oc2ccc(C(=O)Nc3ccc(NC(=O)Nc4cc(C(C)(C)C)on4)cc3)nc2)CC1(C)C | active |
| COC(=O)C1=C(C)NC(C)=C(C(=O)OCCN2CCN(C(c3ccccc3)c3ccccc3)CC2)C1c1cccc([N+](=O)[O-])c1 (stereo not given) | inactive |
| C[C@@H]1CN([C@H](C)CO)C(=O)c2cccc(NC(=O)Nc3cccc4ccccc34)c2O[C@@H]1CN(C)C(=O)Nc1ccc(F)cc1 | active |
| C[C@@H]1CN([C@@H](C)CO)C(=O)c2cc(NC(=O)NC3CCCCC3)ccc2O[C@@H](C)CCCCO[C@@H]1CN(C)C(=O)Nc1ccc2c(c1)OCO2 | inactive |
| C[C@H](CO)N1C[C@H](C)[C@H](CN(C)Cc2ccc(C(F)(F)F)cc2)OCCCC[C@H](C)Oc2ccc(NC(=O)NC3CCCCC3)cc2C1=O | inactive |
| COc1cccc(C#Cc2ccc([C@H]3[C@H]4CN(S(=O)(=O)c5ccccc5C)CC(=O)N4[C@H]3CO)cc2)c1 | inactive |
| C[C@H](O)C#Cc1ccc2c(c1)O[C@@H](CN(C)C(=O)Nc1ccccc1)[C@@H](C)CN([C@H](C)CO)S2(=O)=O | inactive |
| C[C@H](CO)N1C[C@H](C)[C@@H](CN(C)C(=O)Nc2ccc(C(F)(F)F)cc2)OCCCC[C@H](C)Oc2ccc(NS(=O)(=O)c3ccccc3)cc2C1=O | inactive |
| C[C@@H]1CC=CC[C@@H](c2cccc(Cl)c2)NC(=O)[C@@H](Cc2ccccc2)N(C)C(=O)c2ccccc2O1 | inactive |
| CC(C)[Si](C#Cc1ccc(Oc2ccccc2)cc1)(O[Si](C#Cc1ccc(Oc2ccccc2)cc1)(C(C)C)C(C)C)C(C)C | inactive |
| CC(C)NC(=O)N(C)C[C@@H]1Oc2ccc(NS(=O)(=O)c3ccc(Cl)cc3)cc2CC(=O)N([C@H](C)CO)C[C@@H]1C | inactive |
| C[C@H](CO)N1C[C@H](C)[C@H](CN(C)S(=O)(=O)c2ccc(Cl)cc2)OCCCC[C@H](C)Oc2ccc(NC(=O)Nc3ccc(C(F)(F)F)cc3)cc2C1=O | inactive |
| COc1ccc(NC(=O)N(C)C[C@@H]2OCCCC[C@@H](C)Oc3ccc(NC(=O)Nc4ccc(F)cc4)cc3C(=O)N([C@H](C)CO)C[C@@H]2C)cc1 | inactive |
| COc1ccc(C#Cc2ccc([C@@H]3[C@H](CO)N4CCCCN(S(=O)(=O)c5cn(C)cn5)C[C@@H]34)cc2)cc1 | inactive |
| CC(C)CC#Cc1ccc2c(c1)O[C@H](CN(C)C(=O)c1ccncc1)[C@H](C)CN([C@@H](C)CO)S2(=O)=O | inactive |
| CCNC(=O)C[C@@H]1C=C[C@H](NC(=O)C2CCOCC2)[C@H](CO)O1 | inactive |
| C#CC1(O)CCC2C3CCC4=CCCCC4C3CCC21C (stereo not given) | active |
| COCC(=O)Nc1ccc2c(c1)C(=O)N(C)C[C@@H](OC)[C@@H](C)CN(Cc1ccccc1OC)[C@@H](C)CO2 | inactive |
| C[C@H](CO)N1C[C@H](C)[C@H](CN(C)Cc2ccc(C(=O)O)cc2)Oc2ccc(NC(=O)Nc3ccc(C(F)(F)F)cc3)cc2C1=O | inactive |
| C[C@H](CO)N1C[C@H](C)[C@@H](CN(C)Cc2ccc(C(F)(F)F)cc2)Oc2ccc(NC(=O)Nc3ccc(F)cc3)cc2CC1=O | active |
| Cc1ccc(S(=O)(=O)N(C)C[C@H]2Oc3ccc(NS(=O)(=O)c4ccc(F)cc4)cc3C(=O)N([C@@H](C)CO)C[C@H]2C)cc1 | inactive |
| Cc1noc(C)c1S(=O)(=O)N(C)C[C@H]1Oc2ccc(NC(=O)C3CCCCC3)cc2CC(=O)N([C@H](C)CO)C[C@@H]1C | inactive |
| COc1ccc(S(=O)(=O)N[C@H]2CC[C@@H](CC(=O)N3CCN(c4ccccc4)CC3)O[C@@H]2CO)cc1 | inactive |
| COc1ccc(C#Cc2ccc([C@@H]3[C@@H](CO)N4CCCCN(S(=O)(=O)c5cn(C)cn5)C[C@H]34)cc2)cc1 | active |
